# Test results taken from the supplement of paper PMC9694430.
# Experiments:
# Test in all cases: thermal shift delta Tm vs DMSO control; higher = stronger stabilization (binding)
# Settings in all cases: 12.5 µM; protein concentration 2 µM
# [1] = test system: LOC_OS01G01410-cb001
# In short: (§1)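 Thermal shift values come from differential scanning fluorimetry on purified rice kinase domains made in E. coli, with melting temperatures obtained from Boltzmann fits. Samples of 19.5 μl held 2 μM kinase, 100 mM potassium phosphate pH 7.5, 150 mM NaCl, 10% glycerol, 5 × SYPRO Orange and compound in DMSO, and were heated from 25°C to 95°C at 0.05°C/s. Each shift is a triplicate mean relative to the DMSO-only protein sample.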
# [2] = test system: LOC_OS01G02750-cb003
# In short: as §1
# [3] = test system: LOC_OS01G10900-cb004
# In short: as §1
# [4] = test system: LOC_OS01G13800-cb001
# In short: as §1
# [5] = test system: LOC_OS01G14860-cb001
# In short: as §1
# [6] = test system: LOC_OS01G21960-cb002
# In short: as §1
# [7] = test system: LOC_OS01G39600-cb002
# In short: as §1
# [8] = test system: LOC_OS01G48390-cb002
# In short: as §1
# [9] = test system: LOC_OS01G51400-cb002
# In short: as §1
# [10] = test system: T1, LOC_OS01G52050-cb004
# T1 sequence (whole entry): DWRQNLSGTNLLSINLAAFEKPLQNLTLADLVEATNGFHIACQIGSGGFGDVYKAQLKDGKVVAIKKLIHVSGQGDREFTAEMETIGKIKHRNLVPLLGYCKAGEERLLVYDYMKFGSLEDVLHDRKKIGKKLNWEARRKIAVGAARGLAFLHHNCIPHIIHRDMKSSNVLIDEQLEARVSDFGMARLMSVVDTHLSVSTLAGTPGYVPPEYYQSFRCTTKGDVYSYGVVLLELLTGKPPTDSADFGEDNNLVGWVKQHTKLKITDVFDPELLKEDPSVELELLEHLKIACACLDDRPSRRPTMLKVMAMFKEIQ
# In short: as §1
# [11] = test system: LOC_OS01G57100-cb003
# In short: as §1
# [12] = test system: LOC_OS01G60330-cb001
# In short: as §1
# [13] = test system: LOC_OS01G60700-cb002
# In short: as §1
# [14] = test system: LOC_OS01G63280-cb003
# In short: as §1
# [15] = test system: LOC_OS01G67340-cb003
# In short: as §1
# [16] = test system: LOC_OS01G70970-cb002
# In short: as §1
# [17] = test system: LOC_OS02G07810-cb001
# In short: as §1
# [18] = test system: LOC_OS02G08530-cb003
# In short: as §1
# [19] = test system: LOC_OS02G14120-cb001
# In short: as §1
# [20] = test system: LOC_OS02G17970-cb001
# In short: as §1
# 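Further: purified Escherichia coli-expressed rice kinase domain construct.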
SMILES,thermal shift delta Tm [1] [°C],thermal shift delta Tm [2] [°C],thermal shift delta Tm [3] [°C],thermal shift delta Tm [4] [°C],thermal shift delta Tm [5] [°C],thermal shift delta Tm [6] [°C],thermal shift delta Tm [7] [°C],thermal shift delta Tm [8] [°C],thermal shift delta Tm [9] [°C],thermal shift delta Tm [10] [°C],thermal shift delta Tm [11] [°C],thermal shift delta Tm [12] [°C],thermal shift delta Tm [13] [°C],thermal shift delta Tm [14] [°C],thermal shift delta Tm [15] [°C],thermal shift delta Tm [16] [°C],thermal shift delta Tm [17] [°C],thermal shift delta Tm [18] [°C],thermal shift delta Tm [19] [°C],thermal shift delta Tm [20] [°C]
Oc1ccc(-c2nc(-c3ccc(F)cc3)c(-c3ccncc3)[nH]2)cc1,1.39,0.58,0.58,0.18,2.36,0.98,-0.06,0.38,0.01,0.5,1.5,0.98,2.02,0.47,-0.26,0.63,1.96,1.58,0.99,1.05
Cc1c(NC(=O)OC[C@@H]2COCCN2)cn2ncnc(Nc3ccc4c(cnn4Cc4cccc(F)c4)c3)c12,0.88,-0.18,0.06,0.7,0.19,0.52,0.91,0.07,0.14,0.23,0.24,1.47,1.55,0.59,-0.1,0.39,0.88,0.86,0.51,0.42
COc1cc2ccc(=O)oc2cc1O [Scopoletin],-0.07,0.35,0.25,-0.08,0.39,0.11,-0.27,-0.08,0.18,0.81,0.91,0.02,-0.06,-0.04,-0.05,0.41,-1.02,0.39,0.77,1.18
COc1c(C)c(C(=O)c2ccc(N)c(C(=O)O)c2)n2ccccc12,0.21,1.05,0.42,-0.23,0.24,0.79,-11.6,0.46,0.21,0.12,1.57,0.95,1.12,-0.1,-0.08,0.36,0.92,0.95,-0.55,1.28
